# The panel holds about 83,000 compounds, 20% with a hit somewhere; the sample as a whole holds those more often.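 Single-dose data. Exposure time 48 hours. Values below 10 considered active.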 Activity calls are given as the source filed them.
# Test system: T-47D breast
# Experiment: NCI-60 one-dose screen, 48 h (100 = growth as untreated, 0 = no growth, -100 = all killed)
# Details: 10 µM unless noted
row,SMILES,growth
1,O=c1c2cc(Br)cc(Br)c2nc(-c2ccc(Cl)cc2)n1/N=C\c1ccccc1F,69.7% (inactive)
2,O=C(O)CSc1ccc(NCc2oc(CO)cc(=O)c2O)cc1,108% (inactive)
3,O=C(c1ccccc1)C1OC1C(=O)c1ccccc1 (configuration not stated),-7.04% (active)
4,CS(=O)(=O)c1ccc(C(=O)Nc2ccc(Cl)c(-c3ccccn3)c2)c(Cl)c1,16.6% (inactive)
5,COc1ccccc1/C=N\Nc1ccc([N+](=O)[O-])cn1,94.8% (inactive)
6,CCN1C(=O)N(CC)C2C1N=C(SC)N2/N=C/C=C/c1ccccc1OC (configuration not stated),54.2% (inactive)
7,O=C(c1ccccc1)C(CCc1ccccn1)CCc1ccccn1,92.3% (inactive)
8,C=C[C@H]1CCC/C=C/[C@@H]2C[C@H](O)C[C@H]2[C@H](O)/C=C/C(=O)O1,-14% (active)
9,CCN1C(=O)N(CC)C2C1NC(=O)N2/N=C/C=C/c1ccccc1 (configuration not stated),34.2% (inactive)
10,O=[N+]([O-])c1ccc(N/N=C/c2ccccc2O)nc1,24% (inactive)
11,O=S1(=O)NCCCN1CCNc1nccc(-c2c(-c3cccc(O)c3)nc3sccn23)n1,78.3% (inactive)
12,OC(CCCCCCCCC(O)CN1CCc2ccccc2C1)CN1CCc2ccccc2C1 (configuration not stated),99.6% (inactive)
13,CCCCCCCCCCCCNC(=O)N[C@H](C(=O)N[C@H]1/C=C/CCNC(=O)/C=C/[C@H](C)NC1=O)C(C)C,-41.9% (active)
14,COc1ccccc1-[n+]1cc(-c2ccc(-c3ccccc3)cc2)n2c1CCCCC2,-5.11% (active)
15,O=C(CCl)N1c2ccccc2Oc2ccc3ccccc3c21,-62.5% (active)
16,C=C(c1ccc(C(=O)NCCCn2ccnc2)cc1)c1cc2c(cc1C)C(C)(C)CCC2(C)C,-16.9% (active)

row,SMILES,growth
1,COc1cc(CN2CCC(N3CCCC3=O)c3ccccc32)cc(OC)c1OC (configuration not stated),68.3% (inactive)
2,CCCCc1nc(Cl)c(C2CC(c3ccc(S(N)(=O)=O)cc3)=NN2c2cc(Cl)cc(Cl)c2)[nH]1 (configuration not stated),42.5% (inactive)
3,O=C1NN(C(=O)c2ccccc2)C(c2ccc(Cl)c(Cl)c2)=C/C1=C\c1ccccc1[N+](=O)[O-],27.6% [6.75 µM] (inactive)
4,Clc1cc(Cl)cc(-c2cnc3nonc3n2)c1,59.8% (inactive)
5,CCOC(=O)Cn1c(-c2nonc2NC(=O)c2ccccc2F)nc2ccccc21,75.6% (inactive)
6,COc1ccc(C(=O)O)cc1.[Ag],92.6% (inactive)
7,C=CCOC(=O)C1=C(C)NC2=C(C(=O)CCC2)C1c1ccc(F)cc1 (configuration not stated),89.4% (inactive)
8,COc1cc(CN(c2ccc(C)cc2)C2OC(=O)c3ccccc32)cc(OC)c1OC (configuration not stated),53.8% (inactive)
9,CN1C(=O)C(C(=O)/C=C/c2ccccc2C(=O)O)C(=O)N(C)C1=O,89.2% (inactive)
10,CC1(C)OC2OC3C(CN)OC(c4ccccc4)OC3C2O1 (configuration not stated),92.6% (inactive)
11,O=S(=O)(Cc1ccc(Cl)cc1Cl)c1ccc(Cl)cc1,47.5% (inactive)
12,COC(=O)OC1C(O[C@H]2C[C@H]3[C@@H]4CC=C5C[C@@H](O)CC[C@]5(C)[C@H]4CC[C@]3(C)[C@H]2[C@H](C)C(=O)CCC(C)C)OCC(O)C1OC1OCC(O)C(O)C1OC(=O)c1ccc(OC)cc1 (some centres not stated),-5.41% (active)
13,CC(C)c1ccc2c(c1)CCC1C2CCCC1(C)NCc1ccccc1 (configuration not stated),12.8% (inactive)
14,CC(CN1CCN(CC(C)Nc2ccnc3cc(Cl)ccc23)CC1)Nc1ccnc2cc(Cl)ccc12 (configuration not stated),-21.3% (active)
15,C=CCOC(=O)C1=C(C)NC2=C(C(=O)CC(C)(C)C2)C1c1ccc(OC)cc1 (configuration not stated),99% (inactive)
16,CCCCCCCC/C=C/CCCCCCCC1=NC(C)(C)CN1c1ccccc1,81.2% (inactive)

# Reference: PubChem BioAssay (NCI)
